Among the data in PubChem BioAssay (Tox21) are Potency values, retold here.

Records with an inconclusive call do not appear. Where a call stands in place of a potency, no number is given. The source made the active and inactive calls. The call rests on the fitted dose curve; in most records, active means well fitted cell-killing curve with a large enough effect in the repeat runs; inconclusive means weak or mixed curves; inactive means no such curve, though single readings can be large or run the other way.
Potency means the concentration at half of the fitted maximal effect.

A short description of the test: qHTS assay for identifying genotoxic compounds that show differential cytotoxicity against isogenic chicken DT40 cell lines with known DNA damage response pathways - Rad54/Ku70 mutant cell line (AID 743015). Further: nearly all actives have a fitted effect of over 60% in size. As to conditions: DT40 Rad54/Ku70 mutant viability, CellTiter-Glo, 40 h; series mostly up to 66.8 µM. The source says: National Center for Advancing Translational Sciences [NCATS]
NIH Chemical Genomics Center [NCGC]
U.S. Environmental Protection Agency [EPA]
National Institutes of Environmental Health Sciences [NIEHS]
National Toxicology Program [NTP]
U.S. Food and Drug Administration [FDA]
DNA repair pathways play a critical role in cellular homeostasis by repairing DNA damage induced by endogenous processes and xenobiotics. Isogenic chicken DT40 cell lines deficient in different DNA repair pathways can be used to identify genotoxic compounds and aid in characterizing the nature of the DNA damage induced. Two DNA repair-deficient cell lines with disrupted genes, Rad54/Ku70 or Rev3, were used to screen the Tox21 10K compound library. Possible genotoxicity was based on the presence of a significant increase in cytotoxicity in one or more of the DNA repair-deficient cell lines compared to that observed in the parental DNA repair-proficient cell line. CellTiter Glo viability assay (Promega, Madison, WI) was used to measure cell viability in these cells after compound treatment. This assay includes the data from the Rad54/Ku70 mutant cell line.
Tox21 Assay Protocol Summary:
300 DT40 mutant cells in 5 uL/well were dispensed into white, solid-bottom 1536-well plates using a Multidrop Combi (ThermoFisher Scientific, Waltham, MA) dispenser. After the assay plates were incubated at 37 C/5% CO2 for approximately 0.5 hour, 23 nL of compounds dissolved in DMSO, positive controls or DMSO only was transferred into the assay plate by a pintool work station (Kalypsys, San Diego, CA). The assay plates were incubated at 37 C/5% CO2 for 40 hours. After 5 uL per well of CellTiter-Glo reagent was added into each well of the assay plates, the plates were incubated for 30 min at room temperature and the luminescence intensity of the plates was measured using a ViewLux (PerkinElmer, Shelton, CT) plate reader.
Background: qHTS replaces the single test concentration by a dilution series.
Take `Nc1ccc([N+](=O)[O-])c(N)c1`: the Potency entry was “inactive”.

`O=C(CS(=O)Cc1ccco1)NC/C=C\COc1cc(CN2CCCCC2)ccn1` (stereo not given): the Potency result was “inactive”.

Regarding `NC(CO)C(=O)NNCc1ccc(O)c(O)c1O` (stereo not given), the Potency entry was “inactive”.

Turning to `CNC(=O)[C@H]1O[C@@H](n2cnc3c(NCc4cc(Cl)ccc4OCc4cc(C)no4)ncnc32)[C@H](O)[C@@H]1N`, the Potency entry was “inactive”.

As for `CC(CC=O)CCCC(C)(C)O` (stereo not given), the Potency result was “inactive”.

As to `COCCOCCOCCOCCOCCO`, the Potency entry is “inactive”.

In the case of `O=C(O)c1cc(Br)c(O)c(Br)c1`, the Potency entry was “inactive”.

On to `CCOc1cc([N+](=O)[O-])c(OCC)cc1N1CCOCC1`, for which the Potency result was “inactive”.

In the case of `CC(=O)NCCCCCC(=O)O`, the Potency entry is “inactive”.

Regarding `CCCCCCCCCC(C)=O`, the Potency entry is “inactive”.

For `C[C@@H](O)[C@H]1C(=O)N2C(C(=O)O)=C(SCCN=CN)C[C@H]12`, the Potency result is “inactive”.

Regarding `OCCC(F)(F)C(F)(F)C(F)(F)C(F)(F)C(F)(F)C(F)(F)C(F)(F)C(F)(F)F`, the Potency entry was “inactive”.

`Nc1nnc(-c2cccc(Cl)c2Cl)c(N)n1`: the Potency result was “inactive”.

Regarding `CC(C)(C)OC(=O)c1ccc(O)cc1`, the Potency result is “inactive”.

`C=C(C)C(=O)OCc1ccccc1`: the Potency entry was “inactive”.

As to `C=C(C)C(=O)OCC(C)(C)COC(=O)C(=C)C`, the Potency result was “inactive”.

Turning to `CCOCCOCCOCC`, the Potency entry was “inactive”.

For `O=C(NCCc1c[nH]c2ccccc12)c1cccnc1`, the Potency entry is “inactive”.

Take `O=C(O)Cc1cn(-c2ccccc2)nc1-c1ccc(Cl)cc1`: the Potency result is “inactive”.

As to `Brc1ccc(-c2ccccc2)cc1`, the Potency entry is “inactive”.

Consider `CCCCCCCCCCl`, for which the Potency entry was “inactive”.

In the case of `O=C(OCC1(COC(=O)c2cccnc2)CCCC(COC(=O)c2cccnc2)(COC(=O)c2cccnc2)C1O)c1cccnc1`, the Potency result was “inactive”.

In the case of `O=C(CCN1CCN(CCO)CC1)N1c2ccccc2Sc2ccc(C(F)(F)F)cc21`, the Potency was 29.8 µM (active).

With `C=C(C)C(=O)OCCN(CC)CC`, the Potency result is “inactive”.

With `CCCCOC(=O)c1ccccc1`, the Potency entry is “inactive”.

On to `O=C(NCCN1CCOCC1)c1ccc(Cl)cc1`, for which the Potency entry is “inactive”.

Turning to `CCCCCCOc1ccccc1C(N)=O`, the Potency was 21.1 µM (active).

As for `Cc1ccccc1N=O`, the Potency result was “inactive”.

Consider `O=C(OCc1ccccc1)C(=O)OCc1ccccc1`, for which the Potency entry was “inactive”.

For `CC1(CO)CN(c2ccccc2)NC1=O` (stereo not given), the Potency result was “inactive”.

Turning to `CCCCCCN`, the Potency result is “inactive”.

For the molecule `N[C@@H](CCC(=O)Nc1ccc([N+](=O)[O-])cc1)C(=O)O`, the Potency result was “inactive”.

As to `Cc1cc(Cl)c(C)cc1Cl`, the Potency result was “inactive”.

In the case of `N[C@@H](COP(=O)(O)O)C(=O)O`, the Potency result is “inactive”.

With `COc1cc(NS(=O)(=O)c2ccc(N)cc2)nc(OC)n1`, the Potency entry was “inactive”.

Consider `CC(C)CCCCOC(=O)c1ccccc1C(=O)OCCCCC(C)C`, for which the Potency result is “inactive”.

`CCN1CCc2nc(N)oc2CC1`: the Potency result is “inactive”.

With `O=C(/N=N/C(=O)OCc1ccccc1)OCc1ccccc1`, the Potency was 61.1 µM (active).

For the molecule `O=C(OCC(COC(=O)c1cccnc1)(COC(=O)c1cccnc1)COC(=O)c1cccnc1)c1cccnc1`, the Potency result was “inactive”.

On to `CCNC(=O)C1CC(C)CCC1C(C)C` (stereo not given), for which the Potency result is “inactive”.
